From PubChem BioAssay
PI4K2A inh = qHTS for small molecular inhibitors of PI4K2A | Phosphatidylinositol 4-kinase type 2-alpha (Homo sapiens), Q9BTU6 | hit rate 0.13% among 420,000 | activity change, negative = inhibition, % at 76.9 µM | purified PI4K2A, ADP-Glo luminescence, 1 h; active compounds read low; in the data active = activity change below about -50%; inconclusive = mostly about -30% to -49%;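 note: -100% = wells without enzyme as full effect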
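In this quantitative HTS, ADP production by PI4K2A was quantified luminescently after 1 h at ambient temperature; 100 microM adenosine served as plate-quality control.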
PLK1 PBD block = qHTS for Inhibitors of PLK1-PDB (polo-like kinase 1 - polo-box domain): Primary Screen. Serine/threonine-protein kinase PLK1 (Homo sapiens), P53350. Plk1 PBD binding of FITC phosphopeptide, fluorescence polarization. Potency, µM, inactives show max response, negative = inhibition, hits mostly inhibitors. hit rate 2.8% among 360,000. AID 720504, 2013; note: potency is the fitted concentration of half-maximal effect; series mostly up to about 57 µM; nearly all actives have a fitted effect of over 65% in size
Target sequence (P53350 whole entry, looked up, the tested form may be a part): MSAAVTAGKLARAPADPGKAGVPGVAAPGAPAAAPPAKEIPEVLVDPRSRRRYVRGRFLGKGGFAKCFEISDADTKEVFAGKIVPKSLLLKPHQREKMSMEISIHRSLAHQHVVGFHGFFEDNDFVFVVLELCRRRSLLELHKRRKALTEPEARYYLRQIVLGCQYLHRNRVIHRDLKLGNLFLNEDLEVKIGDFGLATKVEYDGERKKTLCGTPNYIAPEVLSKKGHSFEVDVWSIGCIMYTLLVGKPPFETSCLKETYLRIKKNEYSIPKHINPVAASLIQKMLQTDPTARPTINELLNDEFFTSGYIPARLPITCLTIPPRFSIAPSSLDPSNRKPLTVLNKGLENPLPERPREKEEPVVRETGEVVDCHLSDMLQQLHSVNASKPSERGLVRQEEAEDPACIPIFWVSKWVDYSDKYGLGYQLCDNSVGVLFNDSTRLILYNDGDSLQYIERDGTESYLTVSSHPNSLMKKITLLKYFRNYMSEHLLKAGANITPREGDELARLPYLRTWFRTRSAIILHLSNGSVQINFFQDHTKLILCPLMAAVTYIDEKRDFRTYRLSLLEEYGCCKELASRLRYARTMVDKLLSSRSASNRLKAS
VDR inhibitor = Inhibitors of the vitamin D receptor (VDR): qHTS. VDR-SRC2-3 peptide fluorescence polarization, 2 h. Potency, µM, for the others: max response, negative = inhibition, usual class: inhibitors. hit rate 0.93% among 400,000. AID 504847, 2011; note: potency is the fitted concentration of half-maximal effect
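The screen uses fluorescence polarization to detect compounds that interfere with recruitment of the SRC2-3 coactivator peptide to VDR; plates are read after 2 h at room temperature.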
KAT2A inh = qHTS Assay for Inhibitors of GCN5L2 | GCN5L2 HAT assay, ThioGlo1 CoA-SH fluorescence | Potency, µM (top dose mostly 58.9 µM), for inactives: at the highest dose activity change, negative = inhibition, usual class: inhibitors | hit rate 0.21% among 390,000 | AID 504327, 2011; note: potency is the fitted concentration of half-maximal effect
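Fluorescence readout, Ex340nm/Em540nm: ThioGlo1 (50uM final) reacts with free CoA thiol released as 20nM GCN5L2 acetylates H3(1-25) peptide (75uM) using acetyl-CoA (70uM). Compound and enzyme sat 15 min beforehand; 20 min room-temperature reaction.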
GLS inh = qHTS for Inhibitors of Glutaminase (GLS); GLS enzymatic activity, qHTS titration; AID 624170, 2012; Potency, µM (series often up to 45.5 µM), for inactives: top-dose activity change, negative = inhibition, hits mostly inhibitors; Glutaminase kidney isoform, mitochondrial (Homo sapiens), O94925; hit rate 0.21% among 410,000; note: potency is the fitted concentration of half-maximal effect
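hKGA; 45 mM KH2PO4 pH 8.2 + 0.02% Tween-20; cpd via pin tool; 1 mM Gln soln; GluOx/HRP/Amplex Red; RT 30 min; fluor. t0 & final.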
Starred values were filed as active, the others as inactive; ? = inconclusive; · = not tested or not shown; ! = a repeat was not active. A selection: hits, their analogues and other compounds. The true share with any hit is near 3.1%. Unless noted, calls come from the whole dose curve; as a rule, active = well fitted curve in the direction sought with a large enough effect; inconclusive = small, poorly fitted or top-dose-only effect, or another doubt; inactive = no such curve, though single readings can be large; an effect the other way counts as inactive or inconclusive. Unless noted, % is set by controls: 0 for no effect and ±100 for the full control effect.

SMILES	PI4K2A inh	PLK1 PBD block	VDR inhibitor	KAT2A inh	GLS inh
O=c1c2cc(N3CCOCC3)ccc2[nH]c(=S)n1Cc1ccco1	-23	?	79µM*	?	-7%
COc1ccc(CC(=O)n2[nH]c(=O)c3ccccc3c2=O)cc1OC	1	-3%	5%	-4%	2%
COc1ccc(OCC(=O)NC(=S)NNC(=O)COc2ccc(Br)cc2Cl)cc1	-5	24µM*	?	-1%	-21%
COc1cc(/C=C/C(=O)c2c(O)cc(C)oc2=O)cc(OC)c1O	-1	-2%	22µM*!	0%	1%
O=C(OC12CCCN(C1)/C(=C/c1cccc(Cl)c1)C2)c1ccccc1 (stereo unspecified)	0	·	·	·	·
CNC(C#Cc1ccccc1)c1ccccc1C(F)(F)F (stereo unspecified)	-5	·	·	·	·
C=CCn1c(COc2ccccc2)nnc1SC(C)C(=O)N/N=C/c1cc(Cl)ccc1O (stereo unspecified)	5	27µM*	-24%	-9%	18%
O=C1c2cc(Br)ccc2N(Cc2ccc(Br)cc2)S(=O)(=O)C1c1cc(Cl)c(Cl)cc1[N+](=O)[O-] (stereo unspecified)	-4	21µM*	-27%	?	0%
CC1(C)CC2CN(Cc3ccccc3)S(=O)(=O)N2C1 (stereo unspecified)	-3	·	·	·	·
Cc1ccc(-n2c(O)c(C=Nc3ccccc3-c3n[nH]c(=S)[nH]c3=O)c3ccccc3c2=O)c(C)c1	0	27µM*	-3%	-10%	11%
COc1ccc(Oc2c(-c3cccs3)cnn(-c3ccc(C)cc3)c2=O)cc1	-7	·	·	·	·
Cc1ccc(S(=O)(=O)c2cn(Cc3ccccc3Cl)c3ccc(F)cc3c2=O)cc1	1	·	-11%	1%	-6%
CC(=O)Nc1ccc(SCCN2CCN(CCc3ccccc3)CCC2=O)cc1	·	·	18µM*	·	·
CCOC(=O)[C@]12CCCCC/C=C\1N(Cc1ccc(OC)cc1)C(=O)[C@H]2CC(=O)NCc1ccc(OC)c(OC)c1	3	·	·	·	·
NC(=S)N=Nc1c(O)cc(O)c2[nH]c(=O)ccc12	?	7.5µM*	?	·	?
CCC(c1nc2ccccc2[nH]1)n1c(=O)c(-c2ccco2)nc2ccccc21 (stereo unspecified)	-2	-24%	·	·	·
CCCCc1nnc(NC(=O)CSc2nc(O)c(-c3ccccc3)c(=O)[nH]2)s1	-9	-12%	-15%	-3%	3%
CCN(CC)c1ccc(/C=C2/C(=O)N(c3ccc([N+](=O)[O-])cc3)N=C2N2CCOCC2)cc1	·	·	·	0%	·
COc1cccc(CN(C(=O)COc2ccccc2[N+](=O)[O-])C2CCS(=O)(=O)C2)c1 (stereo unspecified)	-6	24µM*	-19%	-2%	30%
Cc1ccc(C2=NN=C(NC(=O)C(F)(F)F)SC2)cc1	-3	-24%	50µM*	1%	1%
COC(=O)[C@]1(CNC(C)=O)CC(=O)N(Cc2ccc(Cl)cc2)[C@@H]1c1ccc(OC)cc1	-4	·	·	·	·
CCCC1=Nc2cc(C(=O)NC3CCCCC3)ccc2Sc2ccc(C)cc21	2	·	-12%	-16%	-1%
O=C1CCCC2=C1C(c1ccncc1)n1c(nc3ccccc31)N2 (stereo unspecified)	2	27µM*	?	-16%	6%
Cc1ccc(CNC(=O)c2ccc3c(c2)NC(=O)C(CS(=O)(=O)Cc2ccc(F)cc2)N3)cc1 (stereo unspecified)	-1	·	11%	0%	13µM*
CCOc1ccc(/C=C/C(=O)Oc2ccc(OC)cc2)cc1	-2	-7%	-12%	0%	4%
SMILES	PI4K2A inh	PLK1 PBD block	VDR inhibitor	KAT2A inh	GLS inh
Cc1ccc(-c2nnc(-c3cccc(Br)c3)o2)cc1	-2	27µM*	?	-1%	30%
Cc1ccc(C(=O)CSc2nsc(C)c2C#N)cc1	-2	15µM*	?	1%	-7%
O=c1c(O)cccc2cc(O)c(O)c(O)c12	?	8.4µM*	20µM*!	?	1.6µM*
COC(=O)[C@@]12CCCCC3=C1N(CCC3)C(=O)[C@H]2CC(=O)NCc1ccc(C)o1	-6	·	·	·	·
C/C=C1\COC(C(=O)NCCN2CCCC2)(C(F)(F)F)C=C1C=C1CCCCC1 (stereo unspecified)	0	-20%	-15%	·	10%
NC(=O)C1CCN(c2cc(Cl)nc(N)n2)CC1	-9	8.4µM*	79µM*	-6%	0%
CCN(CC)CCCNC(=O)C(C)n1nc(C)n2c(cc3occc32)c1=O (stereo unspecified)	-4	·	10%	-5%	1%
Cc1ccc(Cl)cc1Nc1nn2c(=O)c3ccc(C(=O)NCc4ccc(F)cc4)cc3nc2s1	-2	·	1%	-5%	0%
C/C(=N/NC(=O)c1ccncc1)c1cc2ccc(O)cc2oc1=O	5	12µM*	3%	-11%	15%
FC(F)(F)c1cnc(Oc2cccc3ccccc23)c(Cl)c1	-7	5%	9%	0%	0%
NS(=O)(=O)c1ccc(NC(=S)NCc2cccs2)cc1	2	24µM*	-5%	-6%	5%
CC1CC1C(=O)OCC(=O)Nc1cccc(S(=O)(=O)NC2=NCCCCC2)c1 (stereo unspecified)	6	-5%	-10%	1%	-5%
Cc1cc2c(=Cc3ccc(N(C)C)cc3)c3ccccc3n2[n+]1C	-13	13%	-6%	·	-10%
COCCCNC(=O)c1ccccc1C(F)(F)F	1	15µM*	?	1%	-7%
OCC1(CO)COC(C(Cl)(Cl)Cl)OC1	·	·	4%	-7%	10%
COCOc1cc(OC)ccc1C(=O)/C=C/c1cccc(C(F)(F)F)c1	·	·	28µM*	·	·
CCCC(=O)Nc1sc(C)c(C)c1C#N	4	21µM*	2%	4%	-1%
O=C(NCCc1c[nH]c2ccccc12)OCc1cn(-c2ccc(F)cc2)nn1	2	·	·	·	·
C=C(C)C(=O)/C=C/c1ccc(Br)cc1	·	·	18µM*	·	·
CC[C@@H]1C=C(C(=O)O)[C@H](c2ccc(Cl)c(Cl)c2)N1S(=O)(=O)c1ccc(C)cc1	0	-20%	-21%	-1%	1%
